# Test results published in PubChem BioAssay (NCATS).
# Inconclusive results are not listed. Active and inactive are the calls of the source. Calls follow the shape of the dose curve; as a rule, active = well fitted inhibition curve with a large enough effect; inconclusive = small, poorly fitted or top-dose-only effect; inactive = flat fitted curve, though single readings scatter.
# Molecular target: Calcium and integrin-binding protein 1 (Homo sapiens) (UniProt Q99828)
# Experiment: Primary qHTS for Identification of Calcium Integrin Binding Protein 1 (CIB1) Competitor (AID 1508620);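 as to activity change, negative = inhibition: GST tagged CIB1 binding a fluorescein labelled alphaIIb integrin peptide tracer; top concentration of the series differs between compounds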
# Conditions: CIB1-GST / FITC-alphaIIb peptide fluorescence polarization; series mostly up to 57.7 µM; activity change, negative = inhibition: at the top concentration
# Procedure, shortened: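 CIB1-GST (1 uM final) and compound incubated 15 min at room temperature before adding FITC-alphaIIb peptide tracer (100 nM final). Competition for binding read by fluorescence polarization (ex 480, em 540) after another 15 min at room temperature.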
# % is scaled to controls: 0 for no effect and ±100 for the full control effect; potency is read from the fitted curve at half-maximal effect.
# Sequence of Calcium and integrin-binding protein 1 (Homo sapiens) (Q99828 whole entry, looked up): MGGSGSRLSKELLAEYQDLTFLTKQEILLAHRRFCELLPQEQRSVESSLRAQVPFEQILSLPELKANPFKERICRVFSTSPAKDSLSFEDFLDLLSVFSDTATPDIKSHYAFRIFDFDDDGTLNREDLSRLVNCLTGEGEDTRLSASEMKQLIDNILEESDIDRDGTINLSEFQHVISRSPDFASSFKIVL
Structure (SMILES),"activity change, negative = inhibition",Potency
C#C[C@]1(O)CC[C@H]2[C@H]3CCc4cc(OC)ccc4[C@H]3CC[C@@]21C,-2.59% (inactive),–
CN(CC=CC#CC(C)(C)C)Cc1cccc2ccccc12,-2% (inactive),–
Cc1cc2nc3c(=O)[nH]c(=O)nc-3n(CC(O)C(O)C(O)CO)c2cc1C (stereo unspecified),–,6.81 µM (active)
CN(C(Cc1ccc(OS(=O)(=O)c2cccc3cnccc23)cc1)C(=O)N1CCN(c2ccccc2)CC1)S(=O)(=O)c1cccc2cnccc12 (stereo unspecified),1.65% (inactive),–
C[C@@H]1O[C@@H](O[C@H]2CC[C@@]3(C)[C@H](CC[C@@H]4[C@H]3C[C@@H](O)[C@]3(C)[C@@H](C5=CC(=O)OC5)CC[C@]43O)C2)C[C@H](O)[C@@H]1O[C@H]1C[C@H](O)[C@H](O[C@H]2C[C@H](O)[C@@H](O)[C@@H](C)O2)[C@H](C)O1 (stereo in doubt),-3.2% [at 114 µM] (inactive),–
CC1(C)C(N(O)C(=O)Nc2ccc(Cl)cc2)N(c2ccc(Cl)cc2)C(=O)N1CC(=O)NN=CC=Cc1ccc([N+](=O)[O-])o1 (stereo unspecified),-18% (inactive),–
O=C1C(CCC(O)c2ccc(F)cc2)C(c2ccc(O)cc2)N1c1ccc(F)cc1 (stereo unspecified),-6.43% (inactive),–
CCC[C@@H](NC(=O)[C@@H]1[C@H]2CCC[C@@H]2CN1C(=O)[C@@H](NC(=O)[C@@H](NC(=O)c1cnccn1)C1CCCCC1)C(C)(C)C)C(=O)C(=O)NC1CC1,1.24% (inactive),–
CCOC(=O)[C@H]1O[C@H]1C(=O)N[C@@H](CC(C)C)C(=O)NCCC(C)C,-1.74% (inactive),–
CC[C@H]1OC(=O)[C@H](C)[C@@H](O[C@H]2C[C@@](C)(OC)[C@@H](O)[C@H](C)O2)[C@H](C)[C@@H](O[C@@H]2O[C@H](C)C[C@H](N(C)C)[C@H]2O)[C@](C)(O)C[C@H](C)C(=NOCOCCOC)[C@H](C)[C@@H](O)[C@]1(C)O,-0.41% (inactive),–
NC(=O)c1ncn([C@@H]2O[C@H](CO)[C@@H](O)[C@@H]2O)n1,-1.86% (inactive),–
CCCCCOC(=O)Nc1nc(=O)n([C@@H]2O[C@H](C)[C@@H](O)C2O)cc1F (stereo partly specified),2.47% (inactive),–
CC(=O)O[C@]1(C(C)=O)CC[C@H]2[C@@H]3C=C(Cl)C4=CC(=O)[C@@H]5C[C@H]5[C@]4(C)[C@@H]3CC[C@@]21C,-1.05% (inactive),–
CO[C@H]1/C=C\O[C@@]2(C)Oc3c(C)c(O)c4c(O)c(c(C=NN5CCN(C6CCCC6)CC5)c(O)c4c3C2=O)NC(=O)C(C)=CC=C[C@H](C)[C@H](O)[C@@H](C)[C@@H](O)[C@@H](C)[C@H](OC(C)=O)[C@H]1C,-9.32% (inactive),–
O=C(NC[C@H](O)CO)c1ccncc1Nc1ccc(I)cc1F,4.15% (inactive),–
CN1CC(=O)N2C(Cc3c([nH]c4ccccc34)[C@H]2c2ccc3c(c2)OCO3)C1=O (stereo partly specified),4.14% (inactive),–
COc1c(C)c2c(c(O)c1CC=C(C)CCC(=O)O)C(=O)OC2,1.54% (inactive),–
O[C@@H](COc1cccc2ncccc12)CN1CCN(C2c3ccccc3[C@@H]3[C@H](c4ccccc42)C3(F)F)CC1 (stereo partly specified),–,inactive

Structure (SMILES),"activity change, negative = inhibition",Potency
CCCCN(CCCC)CC(O)c1cc(Cl)cc2c1-c1ccc(Cl)cc1C2=Cc1ccc(Cl)cc1 (stereo unspecified),-1.26% (inactive),–
C[C@H]1O[C@@H](n2cc(F)c(=O)[nH]c2=O)[C@H](O)[C@H]1O,1.66% (inactive),–
C[C@@H]1[C@H](O)[C@@H](C)C=CC=CC=CC=CC=CC=CC=C[C@H](O[C@@H]2O[C@H](C)[C@H](O)[C@H](N)[C@@H]2O)C[C@@H]2O[C@](O)(C[C@@H](O)C[C@@H](O)[C@H](O)CC[C@@H](O)C[C@@H](O)CC(=O)O[C@H]1C)C[C@H](O)[C@@H]2C(=O)O,19.9% (inactive),–
CN[C@H]1[C@@H](O[C@@H]2[C@H](O[C@@H]3[C@@H](O)[C@@H](O)[C@@H](N=C(N)N)[C@@H](O)[C@@H]3N=C(N)N)O[C@H](C)[C@@]2(O)C=O)O[C@@H](CO)[C@@H](O)[C@H]1O,-2.24% [at 12.4 µM] (inactive),–
O=C(O)C1=CO[C@@H](O[C@@H]2O[C@H](CO)[C@H](O)[C@H](O)[C@H]2O)[C@@H]2C(CO)=CC[C@H]12,-2.51% (inactive),–
CC=C(C(=CC)c1ccc(O)cc1)c1ccc(O)cc1,5.28% (inactive),–
CC1(C)[C@H]2CC[C@]3(C)[C@@H](C(=O)C=C4[C@@H]5C[C@@](C)(C(=O)O)CC[C@]5(C)CC[C@]43C)[C@@]2(C)CC[C@@H]1O,-1.83% (inactive),–
Cc1[nH]c(C=C2C(=O)Nc3ccc(S(=O)(=O)N(C)c4cccc(Cl)c4)cc32)c(C)c1C(=O)N1CCN(C)CC1,1.64% (inactive),–
COC(=O)N1CCN(Cc2cccc(NC(=O)Nc3ccc(C)nc3)c2F)CC1,–,inactive
Oc1ccc(C=Cc2cc(O)cc(O)c2)cc1,-14% (inactive),–
CCC(c1ccc(O)cc1)C(CC)c1ccc(O)cc1 (stereo unspecified),-11.7% (inactive),–
CCC=CC[C@H]1C(=O)CC[C@@H]1CC(=O)OC,-4.28% (inactive),–
CCOC(=O)N1CCN([N+]([O-])=NOc2cc(ON=[N+]([O-])N3CCN(C(=O)OCC)CC3)c([N+](=O)[O-])cc2[N+](=O)[O-])CC1,-18.2% (inactive),–
O=C(O)c1ccc(O)c2ncc(N3CCOCC3)cc12,–,inactive
O=C(Nc1ccccc1)Nc1ccc(-c2ccc(C(=O)[C@H]3CCC[C@H]3C(=O)O)cc2)cc1,-7.39% (inactive),–
CNc1nc(-c2ccc3c(N)n[nH]c3c2)cc(N2C[C@@H](C(=O)NC3CCCCC3)CC[C@@H]2C)n1,-5.55% (inactive),–
CC(C)c1onc(-c2c(Cl)cccc2Cl)c1COc1ccc(C=Cc2cccc(C(=O)O)c2)c(Cl)c1,-4.41% (inactive),–
O=C(c1ccc(C=Cc2n[nH]c3ccccc23)cc1)N1CCNCC1,-2.19% (inactive),–
